# Measurements reported in PubChem BioAssay AID1347076 (National Center for Advancing Translational Sciences (NCATS), 2019).
# Out of some 400,000 compounds screened, about 13,000 (3.2%) were called active. Where a call stands in place of a potency, no number is given. About 18% were inconclusive and are not listed. This is one part of a sample in which actives are shown more often than they occur. Calls follow the shape of the dose curve; as a rule, active = well fitted cell-killing curve with a large enough effect; inconclusive = small, poorly fitted or top-dose-only effect, or effect the other way; inactive = flat fitted curve, though single readings scatter.
# Test: qHTS assay for MDR1-selective chemotherapeutics: Primary screen using the drug-selected MDR subline cells KB-V1; also: nearly all actives have a fitted effect of over 60% in size
# Conditions: KB-V1 MDR cells viability, CellTiter-Glo, 72 h; series mostly up to 46.1 µM
# Procedure, shortened: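 Compound-treated KB-V1 multidrug-resistant cells, 72 h, 37 degrees C; viability by CellTiter-Glo. Fitted qHTS curves give the values.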
# Potency is read from the fitted curve at half-maximal effect.
row,SMILES,Potency
1,CC(C)c1cc(C(=O)N/N=C/C(Br)=C/c2ccccc2)n[nH]1,inactive
2,CC(C)CN1C(=O)CN(S(C)(=O)=O)CC1(C)C(=O)NCc1ccccc1 (configuration not stated),inactive
3,Cc1ccc(NC(=S)NC(=O)/C=C/c2ccc(Cl)cc2)cc1,inactive
4,COc1ccc(S(=O)(=O)N2CCN(C(=O)NC3CCCCC3)CC2)cc1,inactive
5,COc1ccccc1NC(=O)CSc1nnc(CNC(=O)c2ccccc2F)o1,inactive
6,Cc1ccc(C(=O)Nc2nc(-c3ccccc3)ns2)cc1,inactive
7,CCN(CC)C(=O)CSc1nnc(-c2cccc(OC)c2)o1,11.6 µM (active)
8,O=C(NC(C(=O)NCCN1CCOCC1)C12CC3CC(CC(C3)C1)C2)C1CCCCC1 (configuration not stated),14.6 µM (active)
9,COc1cc(OC)c2c(-c3cccc(-c4cccc(N)c4)c3)cc(=O)oc2c1,7.31 µM (active)
10,COc1cc(F)ccc1-c1cc(C(=O)NCC2CCCCC2)[nH]n1,inactive
11,C[C@@H]1CC2=C(C(=O)OC(C)(C)O2)[C@@H](C2CC2)O1,inactive
12,COCCNc1nc(NCc2ccc(NC(C)=O)cc2)c2sccc2n1,inactive
13,O=C(c1ccc(S(=O)(=O)N2CCCC2)cc1)N1CCN(c2ccccc2F)CC1,inactive
14,CCc1nn(CCCC(=O)NCc2ccccc2OC)c(=O)c2cc3occc3n12,inactive
15,COCOCCn1cc(CN2CCS(=O)(=O)N(Cc3ccc(-c4cccc(N(C)C)c4)cc3)C(CC(C)C)C2=O)nn1 (configuration not stated),inactive
16,CCc1nnc(SCC(=O)Nc2cc(OC)ccc2OC)nc1CC,inactive
17,CC1(C(=O)Nc2cccnc2)Cc2c(-c3ccccc3)ccnc2O1 (configuration not stated),inactive
18,Cc1ccc(CNC(=O)CCNS(=O)(=O)c2ccc3c(c2)oc(=O)n3C)cc1,inactive
19,COc1ccc(OCCn2cc(C(=O)C3CCCCC3)c3ccccc32)cc1,inactive
20,CNC(=O)c1sc(Nc2ccc(OCc3ccccc3)cc2)nc1C,8.2 µM (active)
21,O=C(Nc1ccc2nc(SCC(=O)N3CCc4ccccc43)sc2c1)c1ccccc1F,inactive

row,SMILES,Potency
1,C[C@H]1CN([C@@H](C)CO)C(=O)CCCn2cc(nn2)CO[C@@H]1CN(C)S(=O)(=O)c1ccccc1C#N,inactive
2,CCn1c(SCC(=O)NCc2ccco2)nnc1-c1ccc(N)cc1,inactive
3,C[C@H]1CN([C@@H](C)CO)C(=O)CCCn2cc(nn2)CO[C@@H]1CN(C)S(=O)(=O)c1cccs1,inactive
4,O=C(CC1C(=O)N(c2ccccc2)C(=O)N1CCc1cccs1)Nc1ccc(F)cc1 (configuration not stated),inactive
5,COc1cccc(CNS(=O)(=O)c2ccc3c(c2)CC(C)N3C(=O)C2CCC2)c1 (configuration not stated),inactive
6,CCc1ccc(S(=O)(=O)N/N=C\c2ccc([N+](=O)[O-])o2)cc1,inactive
7,O=C(OCc1nc2ccccc2[nH]1)C1CCCCC1,inactive
8,O=C(Nc1ccccn1)C1CCN(S(=O)(=O)c2ccccc2)CC1,18.4 µM (active)
9,CNC(=O)c1ccc(CN(C)C(=O)c2cc(C3CC3)nc3c2cnn3C(C)C)cc1,inactive
10,Clc1ccc(CN2CCCCCC2)cc1Cl,inactive
11,CC(C)Nc1ncnc2c1nnn2Cc1ccccc1,inactive
12,CCOC(=O)[C@]12CCC=C1N(Cc1ccco1)C(=O)[C@H](CC(=O)NCc1cccc(C(F)(F)F)c1)C2,inactive
13,CC1(C)Cc2cccc(OCC(N)=O)c2O1,inactive
14,NC1=NC(=O)C(Cc2cccc(Cl)c2Cl)S1 (configuration not stated),18.4 µM (active)
15,COCCN(CCOC)S(=O)(=O)c1ccc(/C(O)=C(\C#N)c2nc3ccccc3[nH]2)cc1,inactive
16,COc1cc2c(cc1OC)C(C(=O)NCc1ccco1)C1c3ccccc3CCN1C2=O (configuration not stated),14.6 µM (active)
17,COc1cc2nnn(-c3ccncc3)c2cc1OC,inactive
18,CCN(CC)S(=O)(=O)c1cc(C(=O)Nc2ccccn2)ccc1C,23.1 µM (active)
19,O=C(C1CCN(S(=O)(=O)c2ccc(Br)s2)CC1)N1CCN(c2ccccc2)CC1,inactive
20,O=C(c1cc(-c2ccc(F)cc2)on1)N1CCN(c2ccc(F)cc2)CC1,inactive
21,Cc1ccc([C@@H]2CC(=O)[C@@H]3CN(S(=O)(=O)c4ccc(C)cc4)[C@H](c4ccccc4F)C[C@@H]3N2S(=O)(=O)c2ccc(Cl)cc2)cc1,inactive

row,SMILES,Potency
1,CCN1CC(CN(C)Cc2nc(-c3ccc(Cl)cc3)no2)CC1=O (configuration not stated),16.4 µM (active)
2,CCOC(=O)C1CCCN(C(=O)c2ccc(N(C)C)cc2)CC1 (configuration not stated),inactive
3,COc1ccc(CCNC(=O)c2cc3sccc3n2C)cc1OC,20.6 µM (active)
4,O=C(NN1C(=O)C2C(C1=O)C1C=CC2C12CC2)c1ccccc1Cl (configuration not stated),inactive
5,O=C(Nc1cccc2c1CCCC2)C1CCN(C(=O)NC2CCCCC2)CC1,13 µM (active)
6,COc1cc(/C=N/NC(=O)c2ccc(N3CCCC3=O)cc2)ccc1O,inactive
7,CC[C@@H]1CC2=C(C(=O)OC(C)(C)O2)[C@@H](CC)O1,inactive
8,O=C1c2ccccc2C(=O)c2c1cccc2N1CCN(C/C=C/c2ccccc2)CC1,inactive
9,CCCCN1C(=O)C(CC(=O)NC(c2ccccc2)c2ccccc2)CC(C(=O)N2CCOCC2)=C1C (configuration not stated),inactive
10,COc1cccc(-c2nnc(SCC(=O)N3CCC(C)CC3)o2)c1,inactive
11,C=CCOc1ccccc1/C=N/NC(=O)Cc1ccccc1,inactive
12,COC(=O)c1ccc2c(=O)n(CCN3CCOCC3)c(SCC(=O)Nc3cccc(OC)c3)nc2c1,inactive
13,COc1ccc(OC)c(C(=O)c2coc3ccc(OC)cc23)c1,inactive
14,CCOC(=O)c1cnc(SCC(=O)NCc2ccco2)nc1N,inactive
15,CC1(C(=O)NS(=O)(=O)C2CC2)CCCN(C(=O)CSc2ccccc2)C1 (configuration not stated),inactive
16,CCC(c1nnnn1Cc1ccccc1)N(Cc1cc2cc(OC)ccc2[nH]c1=O)CC1CCCO1 (configuration not stated),inactive
17,Fc1ccc(N2CCN(Cc3cnc(Oc4ccc(Br)cc4)s3)CC2)cc1,inactive
18,O=C(OCc1ccc(Br)cc1)c1cccc(-c2nnc(-c3ccccc3)o2)c1,9.2 µM (active)
19,Cc1nc(C(F)(F)F)ccc1C(=O)N1CCC1(C)C(=O)NS(=O)(=O)c1ccccc1 (configuration not stated),inactive
20,O=C(NC(Nc1nc2ccc([N+](=O)[O-])cc2s1)(C(F)(F)F)C(F)(F)F)c1ccccc1,0.517 µM (active)
